From PubChem BioAssay (NCI)
This is part of a sample that, as a whole, favours compounds with a hit. Of some 83,000 tested, about 20% had one in any assay.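 Assay: single dose, 48 h. Readout: percent growth (0 = no net growth; negative = cell death). Active: <10.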 Unmarked numbers belong to inactive results. Activity calls are given as the source filed them.

Each compound was assayed on SNB-19 CNS (assay: NCI-60 one-dose screen, 48 h (100 = growth as untreated, 0 = no growth, -100 = all killed)). Conditions: 10 µM unless noted.
Description: Growth inhibition of the SNB-19 human tumor cell line is measured as a screen for anti-cancer activity. Cells are grown in 96 well plates and exposed to the test compound for 48 hours. Compounds are tested at a single concentration, which is 10^-5 M for most compounds. The reported endpoint is percent growth (GI% or GIPRCNT), where numbers from 0 - 100% represent growth inhibition, and numbers from -100% - 0 represent cell death. For example, a value of 40 represents 60% growth inhibition. A value of 0 means no net growth occurred over the course of the experiment. A value of -40 indicates 40% of cells at the beginning of the experiment died by the end of the experiment. A value of -100 means all cells are dead at the end of the experiment.
NCI-60 Human Tumor Cell Lines Screen was performed using the standard one-dose NCI protocol, which is described in more detail at https://dtp.cancer.gov/discovery_development/nci-60/default.htm.
Compounds with GIPRCNT values below 10 were considered active. Activity score was based on GIPRCNT using the following formula: […]
Score is 0 for GIPRCNT values of 100 or above, 50 for GIPRCNT values of 0, and 100 for GIPRCNT values of -100.
In the case of `O=S(=O)(c1ccccc1)N1CCCc2ccccc21`, the growth was 97.2%.
`COC(=O)N[C@H]1CCc2cc(OC)c(OC)c(OC)c2-c2ccc(SC)c(=O)cc21` showed a growth of 31.1%.
`COc1cc(NCC(O)CN(CC(C)C)C2CCCC2)c2ncccc2c1` (stereo not given) gave a growth of 101%.
`CNC(=O)Nc1ccc(-c2nc(N3CCOCC3)nc3c2cnn3C2CCOCC2)cc1` was tested, and the growth was 7.91% (active).
`COc1ccc(-c2cnnc3c(-c4cccc(C(F)(F)F)c4)cnn23)cc1` gave a growth of 50.4%.
`O=S(=O)(c1cccc(NC2=Nc3cccc4cccc2c34)c1)N1CCCC1` was tested, and the growth was 77.8%.
With `Clc1ccc(N2N=C(c3cccc(Nc4ccncc4)c3)CC2c2ccc3c(c2)OCO3)cc1` (stereo not given) the growth was 80.6%.
In the case of `COC(=O)Nc1nc2ccc(C(=O)c3cccc(I)c3)cc2[nH]1`, the growth was 33.6%.
Compound `O=C1Nc2ccccc2/C1=N/c1nc(-c2ccc(Cl)cc2)cs1` has a growth of 75.1%.
`CCOC(=O)c1c(O)cc(-c2ccccc2)cc1-c1sc(N(C)Cc2ccccc2)nc1Cl` gave a growth of 101%.
`O=C(Nc1ccccc1)Oc1ccccc1-c1ccccc1` was tested, and the growth was 99.5%.
Work on `Cn1c(COC(=O)NCCc2ccccn2)nc2c(N3CCOCC3)nc(Cl)nc21` yielded a growth of 60.6%.
`O=C1NC(=S)NC(=O)C1=Cc1cn(Cc2ccccn2)c2ccccc12` showed a growth of 53.4%.
With `CCOC(=O)c1cnc2c(cnn2CC)c1NN=C(C)C` the growth was 87.6%.
With `O=C(Nc1ccc(F)cc1)c1c(NC(=O)C(F)(F)F)sc2c1CCCCC2` the growth was 13.3%.
With `CN(C)C(C(N)=O)c1ccc(Cl)cc1` (stereo not given) the growth was 99.9%.
`Cc1c([N+](=O)[O-])cc(C(C)(C)C)cc1[N+](=O)[O-]` was tested, and the growth was 102%.
For `C=C(C)[C@@H]1CC[C@]2(C(=O)O)CC[C@]3(C)[C@H](CC[C@@H]4[C@@]5(C)C[C@@H](CC#Cc6ccc(Br)cc6)C(=O)C(C)(C)[C@@H]5CC[C@]43C)[C@@H]12`, the growth was 40.7%.
Compound `COc1ccc(Cn2nc3c(c2-c2cc(OC)c(OC)c(OC)c2)-c2oncc2CC3)cc1` has a growth of 91.4%.
For `Nc1nnc2cc(Cl)ccc2n1`, the growth was 104%.
For `O=C(Nc1ccc2cc3ccc(NC(=O)NC4CCCCC4)cc3nc2c1)NC1CCCCC1`, the growth was 78.9%.
`CC(=O)N1N=C(c2cccc(Nc3ccncc3)c2)CC1c1ccc2c(c1)OCO2` (stereo not given) was tested, and the growth was 94.8%.
For `CC(N)C(=O)NNc1n[nH]c(=S)n1N` (stereo not given), the growth was 99.1%.
For `CCCCCCCCCCCCCCCCCCOc1ccccc1N`, the growth was 87.1%.
Compound `Clc1cc(Cl)cc(N2N=C(c3cccc(Nc4ccncc4)c3)CC2c2ccc(Br)cc2)c1` (stereo not given) has a growth of 85.8%.
`COc1ccccc1N1CCN(C(=O)c2ccc3nc(NC(=O)c4ccc(NCCc5ccccc5)c([N+](=O)[O-])c4)sc3c2)CC1` showed a growth of 95.2%.
Work on `COC(=O)C(c1ccccc1)C(CC(=O)c1ccccc1)c1ccccc1` (stereo not given) yielded a growth of 101%.
For `Fc1ccc(C2CC(c3cccc(Nc4ccncc4)c3)=NN2c2cc(Cl)cc(Cl)c2)cc1` (stereo not given), the growth was 82.3%.
Compound `CCN(CC)CCSCCCNc1c(C)cnc2cc(Cl)ccc12` has a growth of 104%.
For `COc1cccc(/C=C2\COc3ccc(-c4ccccc4)cc3C2=O)c1`, the growth was 64.7%.
In the case of `O=C(Nc1ccc(Nc2ncccn2)cc1)NC1C=c2ccccc2=CC1` (stereo not given), the growth was 103%.
`CCCCCCCCCCCCCCCC(=O)OC[C@@]1(O)C[C@@]23CC[C@@H]4C(C)(C)[C@H](O)CC[C@@]4(C)[C@@H]2CC[C@H]1C3` was tested, and the growth was 96.7%.
Work on `CCCN=C(N)c1ccc(NC(=O)c2ccc(C(=O)Nc3ccc(C(N)=NCCC)cc3)cc2)cc1` yielded a growth of 105%.
With `COc1cc2nnn3c4ncccc4c(N=O)c3c2cc1OC` the growth was 102%.
`COc1ccc(C2=C(c3ccccc3)c3ccc(OC(C)=O)cc3OC2(C)C)cc1` gave a growth of 111%.
Compound `BrC(Br)(Br)c1cnc2ccccc2n1` has a growth of 67.9%.
`C=C1C(=O)O[C@H]2[C@H]1CC/C(COC(=O)/C=C/c1c[nH]c3ccccc13)=C\CC[C@@]1(C)O[C@@H]21` was tested, and the growth was -68.8% (active).
`COc1ccc(C(=O)c2cc3c(N)c(C(=O)Nc4cccc(Cl)c4)sc3nc2C)cc1` showed a growth of 41.8%.
Work on `COc1cc2ncnc(Nc3ccc(C(=O)/C=C/c4ccc(C(F)(F)F)cc4F)cc3)c2cc1OC` yielded a growth of 98.2%.
For `CN1CCN(Cc2ccc(NC(=O)c3cncc(C#Cc4cnccc4C(F)(F)F)c3)cc2C(F)(F)F)CC1`, the growth was 103%.
